Consider 7 compounds from PubChem BioAssay.

Active and inactive are the calls of the source.

One experiment has as its target Albumin (Bos taurus) (UniProt P02769). Kind of experiment: compounds binding labelled BSA control protein – biochemical, small-molecule microarray, Alexa647 label, 635/667 nm fluorescence, artefact control for SMM control protein annotation, profiling panel (AID 1118).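 Also: score merges 667 nm emission intensity and signal-to-noise per printed compound spot.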 To be noted: BSA-A647 binding, fluorescence 635 nm, higher = more signal.
Experiment [1] in a line: probe aXIP binding to arrayed compounds – biochemical, NeuroSMM set, 635/667 nm fluorescence, primary screen (AID 1119).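 Also: probe is the protein aXip251-270 applied at 1 µg/mL to compound-printed slides; binding of probe to printed compounds measured as 667 nm fluorescence plus signal to noise.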 To be noted: small-molecule microarray, higher = more signal, called active from +8 up or from −8 down.
A short description of experiment [2]: probe aNOTCH3 binding on compound microarray – biochemical, small-molecule microarray, 635/667 nm fluorescence, primary screen (AID 1120).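 Also: probe is a biotin-tagged antibody raised against NOTCH3 rather than NOTCH3 protein; score merges spot fluorescence near 667 nm with spot signal to noise.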 Particulars: higher = more signal.
A short description of experiment [3]: probe aNOTCH2 binding on compound microarray – biochemical, small-molecule microarray, 635/667 nm fluorescence, primary screen (AID 1121).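 Also: score merges feature fluorescence read at 667 nm with its signal to noise.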 To be noted: higher = more signal.
The target in experiment [4] is Carbonic anhydrase 2 (Homo sapiens) (UniProt P00918). Kind of experiment: compounds binding carbonic anhydrase 2 – biochemical, small-molecule microarray, Alexa647-labelled CAII, profiling panel (AID 1122). Particulars: CAII-A647 binding fluorescence, higher = more signal.
The nature of experiment [5]: COS7 lysate on small-molecule microarray, probe aHis, 635 nm (AID 1123).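 Also: z-score combines 667nm fluorescence intensity with signal-to-noise per printed compound spot.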 To be noted: COS7 cell lysate, fluorescence, higher = more signal.
Experiment [6] is described as follows: probe aLAP1 signal on lysate-treated microarray – cell lysate, small-molecule microarray, COS7 lysate, primary screen (AID 1124).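 Also: lysate comes from COS7 cells expressing LAP1 and is applied at 0.3 µg/mL; score merges spot fluorescence near 667 nm with signal-to-noise over triplicate slides.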 Particulars: probe aLAP1, fluorescence, higher = more signal.
A further experiment concerns Sam68 (KHDRBS1). Kind of experiment: compounds binding KHDRBS1 protein – biochemical, small-molecule microarray, 635 nm fluorescence, primary screen (AID 1125).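 Also: score merges 667 nm channel intensity with signal to noise over triplicate slides.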 Particulars: higher = more signal.
In experiment [7] the test system is Chordin-like protein 2 (CHRDL2). Kind of experiment: compounds binding chordin-like 2 – biochemical, small-molecule microarray, 635 nm fluorescence, primary screen (AID 1126).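 Also: printed compound slides probed with Chrdl2 protein at 4 µg/mL for 1 h at 4 C; score merges 667 nm emission intensity with signal to noise over three replicate slides.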 Particulars: fluorescence 635 nm, higher = more signal.
Experiment [8] has as its target Concanavalin-A (Canavalia ensiformis) (UniProt P02866). Kind of experiment: compounds binding concanavalin A lectin – biochemical, small-molecule microarray, Alexa647 label, 635 nm, artefact control for SMM control protein annotation, primary screen (AID 1127).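 Also: z combines 667 nm emission intensity with signal-to-noise across three replicate slides.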 Particulars: ConA-A647 binding fluorescence, higher = more signal.
The nature of experiment [9]: compounds binding Alexa647 anti-His antibody – biochemical, small-molecule microarray, 635 nm fluorescence, artefact control for SMM control protein annotation, primary screen (AID 1128).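 Also: score merges feature fluorescence with signal-to-noise for each printed compound spot.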 To be noted: higher = more signal.
Experiment [10] concerns Human papillomavirus type 1a E7 protein (residues 1-88). Kind of experiment: HPV1a E7 small-molecule binders, primary screen, biochemical, small-molecule microarray, residues 1-88, 635 nm (AID 1129). Particulars: small-molecule microarray binding, fluorescence 635 nm; higher = more signal.
In experiment [11] the target is Focal adhesion kinase 1 (Homo sapiens) (UniProt Q05397). Kind of experiment: PTK2 protein binding on printed compound slides – biochemical, small-molecule microarray, 635/667 nm fluorescence, BSA, DTT, primary screen (AID 1130).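 Also: composite of spot emission at 667 nm and signal to noise over triplicate slides.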 Particulars: 635 nm fluorescence, higher = more signal.
In experiment [12] the test system is Fibrinogen (Alexa647-labelled). Kind of experiment: Alexa647-fibrinogen binding to printed small molecules – biochemical, small-molecule microarray, 635/667 nm fluorescence, artefact control for SMM control-protein annotation, profiling panel (AID 1131).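 Also: z-score merges 667 nm fluorescence with per-spot signal-to-noise over triplicate slides.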 To be noted: fibrinogen-A647 binding fluorescence, higher = more signal.
Experiment [13] concerns the target Follistatin (Homo sapiens) (UniProt P19883). Kind of experiment: FST protein binding to printed compounds – biochemical, small-molecule microarray, 635/667 nm fluorescence, primary screen (AID 1132). Particulars: 635 nm fluorescence, higher = more signal.
Experiment [14] addresses Fibroblast growth factor 2 (Homo sapiens) (UniProt P09038). Kind of experiment: basic fibroblast growth factor binding to printed compounds – biochemical, small-molecule microarray, 635/667 nm fluorescence, primary screen (AID 1133). Particulars: FGF2, fluorescence 635/667, higher = more signal.
A short description of experiment [15]: JC-1 mitochondrial potential readout, lung cancer cells – cell-based, A549, JC-1 fluorescence, basal, 24 h, 100 nL, profiling panel (AID 1138).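 Also: A549 lung adenocarcinoma cells under basal conditions with no added stimulus; test concentration not given here.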 Particulars: higher = more signal.
The next experiment relates to Lefty1. Kind of experiment: Lefty1 protein binding to printed compounds – biochemical, small-molecule microarray, 635/667 nm fluorescence, primary screen (AID 1139). To be noted: fluorescence 635/667, higher = more signal.
Experiment [16] concerns wheat germ agglutinin (Triticum aestivum), Alexa647-labelled. Kind of experiment: Alexa647-WGA lectin binding to printed small molecules – biochemical, small-molecule microarray, 635/667 nm fluorescence, artefact control for SMM control-protein annotation, profiling panel (AID 1140).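 Also: score merges 667 nm feature emission with signal to noise over triplicate slides.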 Particulars: WGA-A647 binding, 635 nm fluorescence, higher = more signal.
Experiment [17] has as its target Luciferin 4-monooxygenase (Photinus pyralis) (UniProt P08659). Kind of experiment: inhibition of purified Photinus pyralis luciferase – biochemical, luminescence, purified enzyme, 2006 set, primary screen (AID 1141).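 Also: cell-free assay with purified firefly luciferase at 100 ng per well in PBS; test concentration not given here.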 Particulars: purified firefly luciferase, SteadyGlo luminescence, 30 min; higher = more signal, called active from +8 up or from −8 down.

Luciferin 4-monooxygenase (Photinus pyralis), sequence (P08659 whole entry, looked up): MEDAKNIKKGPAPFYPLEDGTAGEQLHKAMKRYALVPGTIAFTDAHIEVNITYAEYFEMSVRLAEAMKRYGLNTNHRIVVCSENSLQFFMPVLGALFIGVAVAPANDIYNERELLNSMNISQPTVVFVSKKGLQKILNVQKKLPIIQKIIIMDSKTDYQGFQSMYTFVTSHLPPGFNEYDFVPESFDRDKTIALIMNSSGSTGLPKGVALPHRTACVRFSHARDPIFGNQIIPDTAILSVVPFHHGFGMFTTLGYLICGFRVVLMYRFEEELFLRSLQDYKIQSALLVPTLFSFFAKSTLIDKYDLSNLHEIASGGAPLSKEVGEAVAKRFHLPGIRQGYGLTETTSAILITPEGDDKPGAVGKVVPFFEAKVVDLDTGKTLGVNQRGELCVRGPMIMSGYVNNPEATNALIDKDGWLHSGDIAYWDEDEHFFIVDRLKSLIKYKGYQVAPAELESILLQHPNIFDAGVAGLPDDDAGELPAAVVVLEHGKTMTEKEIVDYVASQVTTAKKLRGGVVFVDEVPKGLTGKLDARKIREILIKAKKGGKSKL
Albumin (Bos taurus), sequence (P02769 whole entry, looked up): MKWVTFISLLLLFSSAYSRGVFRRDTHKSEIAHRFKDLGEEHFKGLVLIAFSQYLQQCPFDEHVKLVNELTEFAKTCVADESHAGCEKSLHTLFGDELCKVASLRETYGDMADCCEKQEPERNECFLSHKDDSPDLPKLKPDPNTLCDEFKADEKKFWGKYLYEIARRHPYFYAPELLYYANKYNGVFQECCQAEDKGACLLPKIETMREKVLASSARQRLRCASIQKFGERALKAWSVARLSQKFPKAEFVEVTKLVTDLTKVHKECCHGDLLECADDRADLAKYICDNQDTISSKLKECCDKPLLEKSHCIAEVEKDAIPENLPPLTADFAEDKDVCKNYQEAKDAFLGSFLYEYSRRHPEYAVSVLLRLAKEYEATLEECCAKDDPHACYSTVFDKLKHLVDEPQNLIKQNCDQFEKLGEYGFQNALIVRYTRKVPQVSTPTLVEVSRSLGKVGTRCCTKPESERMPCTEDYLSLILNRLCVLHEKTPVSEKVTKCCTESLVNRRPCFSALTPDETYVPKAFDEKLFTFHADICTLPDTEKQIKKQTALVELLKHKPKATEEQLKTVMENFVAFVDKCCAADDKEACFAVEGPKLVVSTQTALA
Fibroblast growth factor 2 (Homo sapiens), sequence (P09038 whole entry, looked up): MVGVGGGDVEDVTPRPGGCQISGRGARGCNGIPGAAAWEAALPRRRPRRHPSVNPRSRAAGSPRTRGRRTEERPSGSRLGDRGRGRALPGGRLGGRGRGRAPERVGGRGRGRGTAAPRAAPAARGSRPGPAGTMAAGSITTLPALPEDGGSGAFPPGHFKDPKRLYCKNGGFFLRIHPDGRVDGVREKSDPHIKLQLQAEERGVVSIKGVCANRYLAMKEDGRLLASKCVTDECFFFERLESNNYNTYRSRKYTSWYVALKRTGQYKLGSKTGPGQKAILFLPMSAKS
Follistatin (Homo sapiens), sequence (P19883 whole entry, looked up): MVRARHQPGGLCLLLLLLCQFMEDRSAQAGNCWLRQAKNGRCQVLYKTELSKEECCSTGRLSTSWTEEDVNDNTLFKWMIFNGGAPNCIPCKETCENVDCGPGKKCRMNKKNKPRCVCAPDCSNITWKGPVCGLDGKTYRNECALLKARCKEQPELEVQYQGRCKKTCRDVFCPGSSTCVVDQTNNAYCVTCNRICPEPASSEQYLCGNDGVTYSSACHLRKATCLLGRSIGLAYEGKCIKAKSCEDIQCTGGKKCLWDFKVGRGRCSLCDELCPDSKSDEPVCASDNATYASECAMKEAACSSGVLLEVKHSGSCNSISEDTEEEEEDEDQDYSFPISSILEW
Focal adhesion kinase 1 (Homo sapiens), sequence (Q05397 whole entry, looked up): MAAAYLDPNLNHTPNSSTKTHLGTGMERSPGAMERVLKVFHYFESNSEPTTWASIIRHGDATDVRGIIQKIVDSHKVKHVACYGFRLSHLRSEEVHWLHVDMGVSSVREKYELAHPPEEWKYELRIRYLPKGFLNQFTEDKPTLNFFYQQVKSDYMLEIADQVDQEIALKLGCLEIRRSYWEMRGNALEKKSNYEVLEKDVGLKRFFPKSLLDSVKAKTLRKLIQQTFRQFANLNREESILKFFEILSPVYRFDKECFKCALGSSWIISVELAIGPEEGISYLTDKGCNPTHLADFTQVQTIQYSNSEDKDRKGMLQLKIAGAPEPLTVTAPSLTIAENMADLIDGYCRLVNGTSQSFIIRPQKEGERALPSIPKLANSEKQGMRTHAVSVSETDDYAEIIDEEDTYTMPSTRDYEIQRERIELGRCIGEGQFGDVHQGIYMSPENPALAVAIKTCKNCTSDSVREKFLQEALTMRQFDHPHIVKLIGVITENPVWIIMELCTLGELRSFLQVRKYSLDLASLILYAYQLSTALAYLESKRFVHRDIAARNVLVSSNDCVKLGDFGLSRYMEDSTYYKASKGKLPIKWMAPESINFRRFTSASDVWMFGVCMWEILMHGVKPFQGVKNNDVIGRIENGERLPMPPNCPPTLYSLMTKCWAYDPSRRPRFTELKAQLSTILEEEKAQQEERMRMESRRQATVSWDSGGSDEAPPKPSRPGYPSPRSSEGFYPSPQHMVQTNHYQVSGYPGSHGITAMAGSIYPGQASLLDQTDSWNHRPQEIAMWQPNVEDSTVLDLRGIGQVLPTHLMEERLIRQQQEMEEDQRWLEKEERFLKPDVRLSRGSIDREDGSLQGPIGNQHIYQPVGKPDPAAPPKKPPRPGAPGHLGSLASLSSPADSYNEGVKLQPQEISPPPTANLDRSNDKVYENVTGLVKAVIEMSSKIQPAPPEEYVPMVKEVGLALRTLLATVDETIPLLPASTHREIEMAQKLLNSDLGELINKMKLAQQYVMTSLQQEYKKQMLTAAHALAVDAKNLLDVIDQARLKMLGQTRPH
Concanavalin-A (Canavalia ensiformis), sequence (P02866 whole entry, looked up): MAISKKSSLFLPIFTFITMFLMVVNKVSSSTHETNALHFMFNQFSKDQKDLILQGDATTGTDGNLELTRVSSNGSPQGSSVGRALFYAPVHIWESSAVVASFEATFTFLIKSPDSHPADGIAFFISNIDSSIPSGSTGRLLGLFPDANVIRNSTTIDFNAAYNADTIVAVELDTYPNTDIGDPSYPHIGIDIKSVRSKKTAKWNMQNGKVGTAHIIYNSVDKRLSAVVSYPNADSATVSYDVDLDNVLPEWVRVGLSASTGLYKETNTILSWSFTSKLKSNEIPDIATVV

For `O=C1[C@H]2[C@H]3[C@H](O)[C@H](O)CC(=NOCc4ccccc4)[C@@H]3CC[C@H]2C(=O)N1c1cccc(Oc2ccccc2)c1`, the composite z-score in the experiment with Albumin (Bos taurus) was 0.446; in experiment [2], -0.119; in experiment [3] it was -0.147; in experiment [4], 0.146; in experiment [5], 0.536; in experiment [6] it was 0.397. For the same compound, the composite z-score in the experiment with Sam68 (KHDRBS1) came out at 1.32; in experiment [7], 0.0204; in experiment [8], 0.335; in [9], 0.695; in experiment [10], 0.452; in [11] it was 0.0881. The composite z-score came to 0.96 in [12]; 0.248 in [13]; 0.184 in experiment [14]; 0.687 in the experiment with Lefty1; 0.315 in [16]. In addition, in experiment [1], the composite Z-score was 0.0894 (inactive). Also, the figures for the z-score in experiment [15] and in experiment [17] were 0.578 and 0.245 (inactive), respectively.
For the compound `CO[C@H]1COC(=O)CC=C[C@@H](C)COC(=O)[C@H]2CCCN2C(=O)CC=C[C@H]1C`, the composite z-score with Albumin (Bos taurus) is -0.893; in experiment [2], -0.122; in [3], -0.166; in experiment [4], -0.516; in experiment [5] it was -0.916; in [6] it was 0.449. For the same compound, the composite z-score in the experiment with Sam68 (KHDRBS1) was 0.536; in experiment [7], 1.19; in experiment [8], -0.923; in experiment [9] it was -0.19; in experiment [10] it was -1.54; in [11], -0.0701. Further, the composite z-score in experiment [12] is -1.05; in experiment [13], 1.46; in experiment [14], 1.96; with Lefty1, 1.68; in experiment [16], -0.604. The composite Z-score in [1] was 0.297 (inactive). Besides, the z-score in experiment [15] is 1.06; in experiment [17], -1.32 (inactive).
As to `CON=C(C)CCN1CCc2nc(-c3ccccc3)c(-c3ccccc3)cc2C1`, the composite z-score with Albumin (Bos taurus) is 0.633; in [2] it was -0.132; in experiment [3], -0.0829; in experiment [4] it was -0.153; in experiment [5], -0.556; in experiment [6] it was 0.0881. Also, the composite z-score was -0.303 in the experiment on Sam68 (KHDRBS1); 0.258 in experiment [7]; 1.13 in experiment [8]; -0.634 in experiment [9]; -0.545 in experiment [10]; -0.414 in experiment [11]. Besides, the composite z-score was 0.838 in experiment [12]; 0.944 in experiment [13]; 0.344 in experiment [14]; 0.686 in the experiment on Lefty1; 0.801 in experiment [16]. Further, the composite Z-score in experiment [1] is 0.837 (inactive). The z-score is 2.9 in [15] and 0.326 (inactive) in experiment [17].
As to `COc1ccc(COC(=O)NN=C2C[C@@H](O)[C@@H](O)[C@@H]3[C@@H]4C(=O)N([C@@H](C)c5ccccc5)C(=O)[C@@H]4CC[C@H]23)cc1`, the composite z-score in the experiment with Albumin (Bos taurus) is 0.434; in experiment [2], 0.24; in [3], 0.867; in experiment [4], -0.277; in [5], 0.232; in experiment [6], -0.266. Moreover, the composite z-score with Sam68 (KHDRBS1) is -0.638; in [7], -0.217; in experiment [8] it was 0.0744; in experiment [9], -0.485; in experiment [10] it was -0.521; in [11], -0.393. Besides, the composite z-score was -0.137 in [12]; -0.528 in experiment [13]; -0.509 in [14]; -0.794 with Lefty1; 0.271 in experiment [16]. The composite Z-score in experiment [1] is -0.259 (inactive). In addition, the z-score in experiment [15] was -0.419; in experiment [17], 0.779 (inactive).
For `C#CCCCON=C1C[C@@H](O)[C@@H](O)[C@@H]2[C@@H]3C(=O)N(C[C@@H]4CCCO4)C(=O)[C@@H]3CC[C@@H]12`, the composite z-score was 0.211 with Albumin (Bos taurus); -0.047 in experiment [2]; -0.0614 in experiment [3]; 0.406 in experiment [4]; 0.31 in experiment [5]; 0.221 in [6]. For the same compound, the composite z-score in the experiment on Sam68 (KHDRBS1) was 0.254; in [7], 0.264; in [8], 0.842; in [9], 0.265; in experiment [10], 0.439; in experiment [11], -0.14. The composite z-score in [12] was 0.527; in experiment [13], 0.378; in experiment [14] it was 0.222; in the experiment with Lefty1, 0.554; in experiment [16], 0.553. Further, the composite Z-score in experiment [1] is -0.294 (inactive). For the same compound, the z-score was 0.441 in experiment [15] and -0.106 (inactive) in experiment [17].
As to `COC(=O)[C@@H]1CC[C@H](C)[C@@H](c2ccc(Br)cc2)N1C[C@H](O)CN=[N+]=[N-]`, the composite z-score with Albumin (Bos taurus) is 0.0539; in experiment [2] it was -0.0219; in experiment [3] it was -0.12; in [4], -0.109; in experiment [5] it was 0.653; in experiment [6] it was 0.475. The composite z-score in the experiment on Sam68 (KHDRBS1) was -0.0747; in experiment [7], 0.101; in experiment [8], -0.35; in experiment [9], 0.383; in experiment [10] it was -0.459; in experiment [11], 0.709. Moreover, the composite z-score in [12] is 0.118; in experiment [13], -0.117; in experiment [14], 0.0395; in the experiment with Lefty1, 0.17; in experiment [16], 0.162. Besides, the composite Z-score in experiment [1] was 0.486 (inactive). In addition, the z-score in experiment [15] is -0.821; in [17], -0.169 (inactive).
Consider `CO[C@H]1COC(=O)CCC[C@H](C)[C@@H](OC)COC(=O)CC=C[C@@H]1C`, for which the composite z-score was -0.553 in the experiment with Albumin (Bos taurus); -0.136 in experiment [2]; -0.0766 in experiment [3]; -0.298 in experiment [4]; -0.378 in experiment [5]; -0.0711 in experiment [6]. For the same compound, the composite z-score in the experiment with Sam68 (KHDRBS1) is 0.113; in [7] it was 0.896; in experiment [8], -0.427; in experiment [9], 1.36; in experiment [10], -0.117; in experiment [11], -0.246. Besides, the composite z-score in [12] is -0.0891; in [13], 0.393; in experiment [14], 0.638; in the experiment with Lefty1, 0.562; in [16], -0.181. In addition, the composite Z-score in experiment [1] was 0.168 (inactive). For the same compound, the z-score in experiment [15] was -0.86; in experiment [17], 0.949 (inactive).
